# About 20 (1%) of roughly 1,700 compounds were called active. The entries come from a sample that favours actives as a whole. Unmarked numbers belong to inactive results. Rule as the data show it: active = inhibition above about 26%; inactive = the rest.
# Tested on: Candida albicans multidrug efflux pump MDR1 (expressed in S. cerevisiae AD1-8u)
# Assay: CaMdr1 pump blockers in yeast – flow cytometry, singleplex, Cherry Pick1 set, confirmation (AID 588518);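 also: 0% = DMSO vehicle and 100% = reference inhibitor; higher means more Nile Red retained so more efflux inhibition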
# Settings: S. cerevisiae AD/CaMDR1, Nile Red efflux, at 10 µM, active compounds read high
row,SMILES,inhibition
1,O=C(Cn1c(COc2ccccc2)nc2ccccc21)Nc1cc(Cl)c(Cl)cc1Cl,0.02%
2,CCOc1ccc(/C=C2\SC(=S)N(NC(=O)c3ccncc3)C2=O)cc1OC,-0.14%
3,O=S(=O)(c1ccccc1)N1CCc2ccccc21,0.11%
4,O=C(NCc1ccccc1)C(=O)NCC1OCCN1S(=O)(=O)c1ccc(Br)cc1 (stereo unspecified),-0.13%
5,C=CCC[C@@H](Cc1ccc(F)cc1)C(=O)OC[C@H](Cc1c[nH]c2ccccc12)NC(=O)[C@@H](CC=C)CC(=O)N(CCO)Cc1ccccc1,56.2% (active)
6,COc1ccccc1NC(=O)C1CCCN1S(=O)(=O)c1ccc(Cl)cc1 (stereo unspecified),-0.11%
7,O=C(OCc1ccc(-c2ccccc2)cc1)c1cccc(O)c1,-0.19%
8,CCCCN1C(=O)/C(=C/C=C2/C=Cc3ccccc3N2CC)SC1=S,-0.28%
9,Cc1ccc(OCc2cc(C(=O)N(C)CCc3ccccc3)no2)cc1C,-0.03%
10,CC12CCC(C(=O)N(c3cccc(Cl)c3)C1=O)C2(C)C (stereo unspecified),-0.13%
11,CC(/C=N/NC(=O)c1cc(-c2ccc3ccccc3c2)n[nH]1)=C\c1ccco1,-0.25%
12,Cc1oc2cc3oc(=O)ccc3cc2c1C,-0.03%
13,CCOc1ccc(C2/C(=C(/O)c3ccc4c(c3)CC(C)O4)C(=O)C(=O)N2CCCn2ccnc2)cc1 (stereo unspecified),0.05%
14,Cc1ccc2[nH]c3c(=O)n(CC(=O)NCCc4ccc(Cl)cc4)ncc3c2c1,-0.13%
15,CC[n+]1cc(C)ccc1/C=C/c1ccc(N(C)C)cc1,10.7%
16,Cc1nn(C)cc1N1C(=O)c2cccc3c(N)ccc(c23)C1=O,0.11%
17,COc1ccc2[nH]c3c(C)c4cc[n+](C)cc4c(C)c3c2c1,0.07%
18,CC1CCc2c(sc(NC(=O)c3ccc(Cn4cc(Br)cn4)o3)c2C(N)=O)C1 (stereo unspecified),-0.1%
19,CCNc1c(NS(=O)(=O)c2ccc(C3CCCCC3)cc2)c(=O)oc2ccccc12,-0.16%
20,Cc1csc(NC(=O)c2ccc(-c3ccc(Cl)cc3Cl)o2)n1,0.14%
21,O=C(/C=C/c1c(Cl)cccc1Cl)NCc1ccccc1,0.02%
22,Cc1ccc2c(c1)NC(=O)[C@@]1(C)[C@@H](c3ccccc3)[C@H]3COc4ccc(Cl)cc4[C@@H]3N1C2=O,-0.01%
23,COc1ccc(S(=O)(=O)N2CCOC2CNC(=O)C(=O)NCc2ccc(F)cc2)cc1 (stereo unspecified),0.32%
24,Cc1cccc(NC(=O)COc2ccccc2C)n1,-0.06%
25,Cc1cc(/C=N/NC(=O)CC2(C)OCCO2)c(C)n1-c1ccc(Cl)c(Cl)c1,0.16%
26,CCn1c(/C=C/c2ccc([N+](=O)[O-])o2)nc2ccccc2c1=O,1.88%

row,SMILES,inhibition
1,CCCc1nnc(SCC(=O)Nc2ccc(C(=O)OCC)cc2)o1,0.19%
2,Cc1nc2c(C(=O)NCc3ccc4c(c3)OCO4)c[nH]n2c(=O)c1Cc1ccccc1F,-0.28%
3,COc1ccc(-c2sc3ccccc3c2-c2ccc(OCCN3CCOCC3)cc2)cc1,0.1%
4,CSCCC(NC(=O)COc1ccccc1)C(=O)OCCOc1ccc(Br)cc1 (stereo unspecified),-0.39%
5,O=C(CNC(=O)c1ccc(-c2ccccc2)cc1)OCc1ccc(Cl)cc1,0.01%
6,CC(/C=C/c1ccccc1)=N\NC(=O)C1CC1(C)c1ccccc1 (stereo unspecified),-0.16%
7,Cc1cc(C)cc(NC(=O)C(OC(=O)c2ccc(O)cc2)c2ccccc2)c1 (stereo unspecified),-0.15%
8,O=C(Nc1ccc(NC(=O)c2cccs2)cc1)c1ccc2ccccc2c1,0.05%
9,Cc1ccc(Cn2nnc3c(=O)[nH]c(C4CCN(S(=O)(=O)/C=C/c5ccccc5)CC4)nc32)cc1,-0.18%
10,CCOc1ccccc1/C=c1\sc2nc(-c3ccco3)nn2c1=O,0.22%
11,CN=C(c1ccccc1)c1c(C)cccc1C,-0.14%
12,O=C(Cc1ccccc1)NCC1OCCc2ccccc21 (stereo unspecified),-0.13%
13,CCOc1ccc2nc(Cl)c(C3CC(c4ccccc4)=NN3C(=O)c3cccs3)cc2c1 (stereo unspecified),0%
14,CSCCC(NS(=O)(=O)c1ccc(C)cc1)C(=O)N1CCCC1 (stereo unspecified),-0.25%
15,O=C(Cc1ccc(Br)cc1)N1CCN(c2ccccn2)CC1,-0.14%
16,CCCCCC(=O)Nc1ccc(C(=O)N/N=C/c2ccc([N+](=O)[O-])cc2)cc1,-0.14%
17,CCCCOc1ccc(C(=O)NCC(=O)OCC(=O)c2c(N)n(C)c(=O)n(C)c2=O)cc1,-0.28%
18,COc1ccc(C(=O)C2CCCN(Cc3cccn3-c3ccccn3)C2)c(C)c1 (stereo unspecified),-0.17%
19,CCNC(=O)c1c(O)c2cccc3c2n(c1=O)CC3,-0.2%
20,COc1ccc2sc(-c3ccccc3OC)c(-c3ccc(OCCN4CCCC4)cc3)c2c1,5.13%
21,Cc1ccc(Cn2c(C)nc3c(c2=O)c2nc4ccccc4nc2n3Cc2ccco2)cc1,0.02%
22,COc1ccccc1/C=C/C=N/n1c(-c2ccc(Cl)cc2Cl)n[nH]c1=S,0.32%
23,COc1ccc(C(=O)NC2CCCc3c2cnn3-c2cccc(C)c2C)c(OC)n1 (stereo unspecified),-0.16%
24,CC(C)C(=O)N1CCC2(CC1)Oc1ccc(F)cc1C(=O)C21CC(c2ccccc2)=NO1 (stereo unspecified),45.9% (active)
25,Cc1cc(C(=O)Nc2ccc(C)c(S(=O)(=O)N3CCOCC3)c2)c2ccccc2n1,-0.31%
26,COc1ccc(/C=C(\C#N)c2c[nH]c3ccccc23)cc1,0.1%

row,SMILES,inhibition
1,CCCc1nc(N2CCN(C)CC2)c2sc(=S)n(-c3ccccc3)c2n1,-0.01%
2,CCOC(=O)c1c(NC(=S)NC(=O)c2ccco2)sc2c1CCCC2,-0.19%
3,Cc1ccc(/C=C(\C#N)C(=O)Nc2cccc3ncccc23)o1,-0.29%
4,O=C(CCCCCn1c(=O)[nH]c2ccccc2c1=O)NCCc1c[nH]c2ccccc12,-0.03%
5,COc1ccc(C(=O)NC2CC(C)(C)Cc3c2cnn3-c2ccccc2)c(OC)c1 (stereo unspecified),-0.03%
6,O=C1NC(=O)C2C1C(c1ccc([N+](=O)[O-])cc1)=NN2Cc1ccccc1 (stereo unspecified),0.35%
7,CCOC(=O)CNC(=O)CSc1nnnn1-c1cc(C)ccc1C,-0.31%
8,COc1cccc(NC(=O)CN(C)C(=O)/C=C/c2cc(OC)ccc2OC)c1,-0.16%
9,COc1ccccc1CSc1ncc(-c2ccc([N+](=O)[O-])cc2)[nH]1,-0.17%
10,O=C(CN1C(=O)C2C3CCC(C3)C2C1=O)Oc1ccc2ccccc2c1 (stereo unspecified),0.12%
11,NNC(=O)COc1ccc(C2SCCS2)cc1,-0.31%
12,Cc1ccc(N=C2NC(=O)/C(=C/C=C/c3ccco3)S2)cc1C,0.12%
13,CCc1ccc(NC(=O)Cn2ncn3c(cc4ccccc43)c2=O)cc1,-0.1%
14,COc1ccc(C(=O)NC(=S)Nc2ccc(N3CCCC3)cc2)cc1OC,-0.18%
15,CCCCCCCCCCCCCCCC(=O)OC/C=C(C)/C=C/C=C(C)/C=C/C1=C(C)CCCC1(C)C,-0.1%
16,Cc1c(CCOC(=O)CC23CC4CC(CC(C)(C4)C2)C3)sc[n+]1Cc1ccc([N+](=O)[O-])cc1,-0.01%
17,COc1ccc(NC(=S)N2CCc3cc(OC)c(OC)cc3C2)cc1,-0.21%
18,CN1CCN(S(=O)(=O)c2ccc(NC(=S)NC(=O)C3CC3)cc2)CC1,-0.06%
19,COc1cccc(-c2sc3ccc(OC)cc3c2-c2ccc(OCCN3CCCCC3)cc2)c1,20.7%
20,O=C(CSc1nnc(-c2cccnc2)n1Cc1ccco1)c1ccc(Cl)c(Cl)c1,0.13%
21,Cc1nn(C)cc1C(=O)Nc1ccccc1Br,-0.15%
22,C/C(N)=C(/C#N)C(=O)COC(=O)c1cc(-c2cccc(Br)c2)nc2ccccc12,-0.13%
23,CN(C)S(=O)(=O)c1cc(C(=O)Nc2ccn(C)n2)c(Cl)cc1Cl,-0.29%
24,C[n+]1ccc(/C=C/c2c[nH]c3ccccc23)cc1,5.81%

# — PubChem BioAssay AID588518 (NMMLSC, 2011)
